Source: PubChem BioAssay
Compounds with a hit are over-represented: about 4.2% of the library has one in this group of screens.
tim23-1 inh: growth inhibitors of tim23-1 mutant yeast, primary screen, luminescence, uHTS; S. cerevisiae tim23-1 growth, BacTiter-Glo luminescence, 24 h; inhibition, % at 20 µM; 330,000 compounds, 1.3% hits; AID 463212, 2010;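 active = growth inhibition of the mutant yeast at or above 50%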;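 also: temperature-sensitive mutant grown at 25 °C; plate controls were DMSO-treated mutant yeast for no effect and medium wells lacking yeast for full effect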
V-ATPase pH: regulators of yeast V-ATPase proton pumping, primary screen, pHLuorin cytosolic pH fluorescence; 350,000 compounds, 0.37% hits; response, % at 10 µM; S. cerevisiae; in the data active = response mostly above about 7.3%, no sharp cut-off; inactive = mostly below about 5.4%; also: actives read high
NLRP3 yeast inh: NALP3 inflammasome inhibitors in reconstituted yeast, primary screen, luminescence, uHTS; Yeast reconstituted NLRP3/ASC/caspase-1, beta-gal luminescence, 24 h; inhibition, % at 10 µM; 330,000 compounds, 0.39% hits; AID 2825, 2010;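 active = inhibition of 50% or more; inactive = inhibition below 50%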;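 also: plate controls were induced DMSO wells for no effect and uninduced yeast grown without galactose for full effect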
NALP1 yeast inh: NALP1 inflammasome inhibitors in reconstituted yeast, colorimetric, S. cerevisiae, triplicate retest; 280,000 compounds, 0.61% hits; AID 2071, 2009; inhibition, % at 10 µM; S. cerevisiae NALP1/ASC/caspase-1 growth, X-gal OD620, 72 h; in the data active = inhibition mostly above about 24%, no sharp cut-off; inactive = mostly below about 32%
TIM10 inh: growth inhibitors of isogenic TIM10 control yeast, primary screen, counter-screen for tim10-1 yeast inhibitor project, luminescence, uHTS | S. cerevisiae TIM10 strain growth, BacTiter-Glo luminescence, 24 h | inhibition, % at 10 µM | AID 463195, 2010 | 330,000 compounds, 1.4% hits;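 active = inhibition of 40% or more at the single tested concentration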;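 also: wild-type TIM10 isogenic control strain grown at permissive 25 °C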
tim10-1 inh: growth inhibitors of tim10-1 mutant yeast, primary screen, luminescence, uHTS; S. cerevisiae tim10-1 ts strain growth, BacTiter-Glo, 24 h; inhibition, % at 20 µM; 330,000 compounds, 2.2% hits;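 active = inhibition of at least 40%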;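 also: mutant grown at 25 °C; 0% = DMSO wells with yeast and 100% = wells holding no yeast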
tim10-1 confirm: growth inhibitors of tim10-1 mutant yeast, confirmation, single concentration, luminescence, S. cerevisiae | shares compounds with tim10-1 inh | S. cerevisiae tim10-1 ts strain growth, BacTiter-Glo, 24 h | inhibition, % at 20 µM | 7,400 compounds, 56% hits | AID 463213, 2010;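 active = inhibition of yeast growth at or above a set limit in either of two repeat tests at 20 µM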;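 also: tim10-1 mutant grown at permissive 25 °C to find synthetic lethal compounds; 0% = DMSO yeast wells and 100% = medium wells without yeast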
TIM10 conf: growth inhibitors of wild-type TIM10 yeast, confirmation, counter-screen for tim10-1 synthetic lethality project, single concentration, luminescence, S. cerevisiae. shares compounds with TIM10 inh. S. cerevisiae tim10 strain growth, BacTiter-Glo luminescence, 24 h. inhibition, % at 10 µM. 4,600 compounds, 63% hits. AID 463215, 2010;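 active = inhibition of yeast growth at or above a set limit in either of two replicates at 10 µM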;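 also: this counterscreen used the strain with wild-type TIM10; 0% = yeast with DMSO and 100% = medium wells lacking yeast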
tim23-1 conf: tim23-1 mutant yeast growth inhibitors, confirmation, luminescence, single concentration. shares compounds with tim23-1 inh. inhibition, % at 20 µM. 4,400 compounds, 83% hits. S. cerevisiae tim23-1 growth, BacTiter-Glo luminescence, 24 h;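 active = inhibition above about 39% in either of two replicate wells at 20 µM, limit read from the data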;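 also: temperature-sensitive tim23-1 mutant grown at 25 °C; 0% = DMSO wells with yeast and 100% = medium wells without yeast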
Numbers without * were called inactive.

How did CC1(S(=O)(=O)O)CC(=O)c2ccccc2C1=O (centres undefined) do in these assays?
tim23-1 inh: 66.8*; V-ATPase pH: 7.6; NLRP3 yeast inh: -6.8; NALP1 yeast inh: 13.1; TIM10 inh: 32.0; tim10-1 inh: 41.1*; tim10-1 confirm: 28.4; tim23-1 conf: 62.6*

What do the screens show for `CC(NC(=O)c1ccc([N+](=O)[O-])o1)C1CC2CCC1C2` (centres undefined)?
tim23-1 inh: 62.4*; V-ATPase pH: -0.8; NLRP3 yeast inh: 15.5; TIM10 inh: 62.6*; tim10-1 inh: 74.9*; tim10-1 confirm: 79.0*; TIM10 conf: 68.1*; tim23-1 conf: 48.2*

Results for CCN1CCCC1CNC(=O)c1cc(S(=O)(=O)N(C)C)ccc1Cl (centres undefined) ?
tim23-1 inh: -1.8; V-ATPase pH: 4.9; NLRP3 yeast inh: 4.4; NALP1 yeast inh: 5.4; TIM10 inh: 10.6; tim10-1 inh: -12.4

What do the screens show for `COc1ccccc1C/C(N)=N/OC(=O)c1cccs1`?
tim23-1 inh: 77.1*; V-ATPase pH: 12.1; NLRP3 yeast inh: 2.1; NALP1 yeast inh: 9.1; TIM10 inh: 58.8*; tim10-1 inh: 64.2*; tim10-1 confirm: 52.8*; TIM10 conf: 60.6*; tim23-1 conf: 64.2*

What do the screens show for `COc1ccc(-c2cc3ccccc3oc2=O)cc1NC(=O)c1ccc([N+](=O)[O-])o1`?
tim23-1 inh: 70.5*; NLRP3 yeast inh: 16.0; NALP1 yeast inh: 15.6; TIM10 inh: 62.4*; tim10-1 inh: 66.0*; tim10-1 confirm: 63.7*; TIM10 conf: 71.8*; tim23-1 conf: 41.0*

Results for O=C(CCn1c(=O)oc2ccccc21)NCCC1=CCCCC1 ?
tim23-1 inh: 21.7; V-ATPase pH: 2.1; NLRP3 yeast inh: 6.1; TIM10 inh: -5.2; tim10-1 inh: 1.1

What do the screens show for `Cc1occc1-c1nnc(-c2cc([N+](=O)[O-])cc([N+](=O)[O-])c2)o1`?
tim23-1 inh: 82.6*; V-ATPase pH: 1.7; NLRP3 yeast inh: 27.5; NALP1 yeast inh: 5.3; TIM10 inh: 56.0*; tim10-1 inh: 73.4*; tim10-1 confirm: 68.8*; TIM10 conf: 52.0*; tim23-1 conf: 69.3*

Results for CC(=O)Nc1ccc(N2CCCCC2)c(C(=O)Nc2cccc(C)c2)c1 ?
tim23-1 inh: 54.3*; V-ATPase pH: 6.5; NLRP3 yeast inh: -2.3; NALP1 yeast inh: 11.6; TIM10 inh: 38.2; tim10-1 inh: 42.7*; tim10-1 confirm: 56.9*; tim23-1 conf: 49.6*

Results for CCC(C)c1ccc(NC(=S)NCc2cccs2)cc1 (centres undefined) ?
tim23-1 inh: 53.0*; V-ATPase pH: 0.5; NLRP3 yeast inh: 22.0; NALP1 yeast inh: 16.5; TIM10 inh: 53.5*; tim10-1 inh: 55.7*; tim10-1 confirm: 54.8*; TIM10 conf: 44.5*; tim23-1 conf: 54.8*

How did CCCOc1ccc(N2C(=O)CC(N3CCN(c4ccccc4F)CC3)C2=O)cc1 (centres undefined) do in these assays?
tim23-1 inh: 14.5; V-ATPase pH: -1.9; NLRP3 yeast inh: 25.3; NALP1 yeast inh: 1.6; TIM10 inh: 21.5; tim10-1 inh: 12.1

Results for CCC/C=C/c1ccc(CN2C(CC(C)C)C(=O)N(Cc3cn(CCC4OCCCO4)nn3)CCS2(=O)=O)cc1 (centres undefined) ?
V-ATPase pH: -0.2

What do the screens show for `CCN(CC)CCCNC(=O)c1cn(CC)c2cc(N3CCN(C(=O)c4ccco4)CC3)c(F)cc2c1=O`?
tim23-1 inh: -2.4; V-ATPase pH: 3.5; NLRP3 yeast inh: -0.8; NALP1 yeast inh: 13.6; TIM10 inh: -3.0; tim10-1 inh: -6.0

Results for COc1ccccc1C(=O)NCCOc1ccc(C)c(C)c1 ?
tim23-1 inh: 3.9; V-ATPase pH: 5.5; NLRP3 yeast inh: 20.3; NALP1 yeast inh: -7.8; TIM10 inh: 1.7; tim10-1 inh: 3.0

How did Cc1ccc(C(=O)N2CCCC(c3ccc(Cl)cc3)=N2)cc1 do in these assays?
tim23-1 inh: 29.0; V-ATPase pH: 1.1; NLRP3 yeast inh: 22.8; NALP1 yeast inh: -4.4; TIM10 inh: 3.9; tim10-1 inh: 30.6

How did CCC(C)(C)NC(=O)CN(C(=O)c1snc(C(N)=O)c1N)c1ccc2c(c1)OCCO2 do in these assays?
tim23-1 inh: 14.3; V-ATPase pH: -0.8; NLRP3 yeast inh: 16.2; NALP1 yeast inh: -1.7; TIM10 inh: 24.8; tim10-1 inh: 16.1

How did S=c1[nH]nc(-c2ccncc2)n1/N=C/C(Cl)=C\c1ccccc1 do in these assays?
tim23-1 inh: 58.3*; V-ATPase pH: -1.1; NLRP3 yeast inh: 22.5; NALP1 yeast inh: -1.3; TIM10 inh: 66.7*; tim10-1 inh: 55.7*; tim10-1 confirm: 49.5*; TIM10 conf: 57.7*; tim23-1 conf: 48.2*

How did CC[C@@H]1C/C=C\Cc2ccccc2[C@H](C(=O)C[C@@H](O)CC(C)=O)OC1=O do in these assays?
tim23-1 inh: 51.6*; V-ATPase pH: 0.4; NLRP3 yeast inh: -9.7; TIM10 inh: 38.9; tim10-1 inh: 54.2*; tim10-1 confirm: 53.0*; tim23-1 conf: 49.4*

Results for N/C(=N\OC(=O)c1ccccc1Cl)c1cccnc1 ?
tim23-1 inh: 15.3; V-ATPase pH: 2.7; NLRP3 yeast inh: 10.6; NALP1 yeast inh: 10.8; TIM10 inh: 13.0; tim10-1 inh: 10.3

Results for CCn1c(/C=C2/C(=O)N(C)c3ccccc32)nc2ccccc2c1=O ?
tim23-1 inh: 53.6*; V-ATPase pH: 2.4; NLRP3 yeast inh: 23.7; NALP1 yeast inh: 7.7; TIM10 inh: 37.3; tim10-1 inh: 50.5*; tim10-1 confirm: 32.3*; tim23-1 conf: 58.2*

What do the screens show for `Oc1ccc(Nc2nc(-c3ccccc3)nc3ccccc23)cc1`?
tim23-1 inh: 60.9*; V-ATPase pH: 0.6; NLRP3 yeast inh: 21.2; NALP1 yeast inh: 14.8; TIM10 inh: 41.6*; tim10-1 inh: 59.0*; tim10-1 confirm: 45.7*; TIM10 conf: 51.7*; tim23-1 conf: 59.4*

How did COc1c(C(=O)Nc2ccc3[nH]c(=O)[nH]c3c2)cc2ccccc2c1Br do in these assays?
tim23-1 inh: -12.6; V-ATPase pH: -0.2; NLRP3 yeast inh: 19.3; NALP1 yeast inh: 8.3; TIM10 inh: -3.9; tim10-1 inh: -7.6

Results for CCOC(=O)N1CCN(C(=O)C2CCCN(S(=O)(=O)c3ccccc3)C2)CC1 (centres undefined) ?
tim23-1 inh: 12.0; V-ATPase pH: 1.7; NLRP3 yeast inh: 13.4; NALP1 yeast inh: 13.5; TIM10 inh: 0.5; tim10-1 inh: 1.2
